Measured values reported in PubChem BioAssay AID924 (National Center for Advancing Translational Sciences (NCATS), 2007).
Out of some 130,000 compounds screened, about 1,200 (0.92%) were called active. Not shown: some 3% with an inconclusive outcome. Calls come from the whole dose curve; as a rule, active = well fitted cell-killing curve with a large enough effect; inconclusive = small, poorly fitted or top-dose-only effect; inactive = no such curve, though single readings can be large or run the other way. The list comes from a sample in which actives are over-represented; it also holds similar structures and randomly drawn compounds. Where a call stands in place of a potency, no number is given.

test: qHTS Screen for Compounds that Selectively Target Cancer Cells with p53 Mutations: Cytotoxicity of p53ts Cells at the Permissive Temperature; conditions: H1299-p53A138V at 32C, ATP luminescence viability, 24 h; series mostly up to 46.1 µM; note: nearly all actives have a fitted effect of over 55% in size
Text: NIH Chemical Genomics Center [NCGC] NIH Molecular Libraries Screening Centers Network [MLSCN] MLSCN Grant: 1 X01 MH079844-01 Assay Submitter (PI): Dr. SUN, YI, University of Michigan NCGC Assay Overview: Synthetic Lethal Screen for Compounds to Kill Cancer Cells with p53 Mutation. Tumor suppressor gene p53 serves as a major cellular barrier against tumorigenesis. […] The goal of this screening is to identify small molecule probes that selectively kill cancer cells with mutations in p53. This screening was carried out using two lines of H1299 lung cancer cells. The H1299-p53 A138V line express a temperature sensitive p53 mutant (p53ts) in which the mutant p53 protein (A138V) is in the mutant confirmation when grown at 39C (the nonpermissive temperature) and in the wild type conformation when grown at 32C (the permissive temperature). A H1299-neo line (p53 null) grown at both 39C and 32C were used as counter-screens to filter out false positive associated with temperature shifting. The small molecular compounds that selectively target mutant p53-containing cancer cells were selected as candidate probes for further study. A cytotoxicity assay based on the measurement of ATP contents in cells was used in this screen. Concentration-responses of all the compounds in the library collection were determined in qHTS using the cell lines and temperature conditions as above.
NCGC Assay Protocol Summary: Both the H1299-p53A138V and H1299-neo cell lines were provided by Dr.Yi Sun, a PI at the University Michigan. The cells were maintained and cultured at 37C. The resuspended frozen cells were used to plate the cells in the 1536-well assay plates at a density of 600 cells per well in 5 ul medium. The assay plates with the cells were incubated at 37C for 16 to 30 hours before the experiments. The library compounds in DMSO solution were added to the cells in assay plates and incubated 24 hours at 39C (for mutant p53 conformation) or 32C (for normal p53 conformation as control). An ATP_lite assay kit (PerkinElmer) was used to determine the cell viability. Tomaxifen (100uM) was used as the positive control for cell killing. Data were normalized to the controls for basal activity (DMSO only) and 100% killing (100uM tamoxifen). AC50 values were determined from concentration-response data modeled with the standard Hill equation. P53 assay protocol: 1. Reagent; 5 uL H1299-p53A138V or H1299-neo cell cells/well 2. Time; overnight; 37C incubation 3. Compounds; 23 nL; 5.9 nM to 46 uM 4. Controls; 23 nL; Tamoxifen 100 uM 5. Time; 24 hr; 37C incubation 6. Reagent; 3 uL; ATP_Lite reagent 7. Time; 20 min; Room Temperature 8. Detection; Luminescence; Viewlux plate reader Keywords: p53, synthetic lethal, cancer, cell viability, cytotoxicity, H1299 cell line, luminescence, MLSMR, MLSCN, NIH Roadmap, qHTS, NCGC
Potency is the fitted concentration of half-maximal effect.

| Compound | Potency |
| --- | --- |
| Cn1c(=NC(=O)CSCC(=O)N2CCCCC2)sc2ccccc21 | inactive |
| Cc1nn(CC(=O)NCCc2ccccc2)c(=O)c2c1sc1ccccc12 | inactive |
| Cc1nn2c(=O)cc(COC(=O)c3cccc(NC(=O)COc4ccccc4Cl)c3)nc2s1 | 10 µM (active) |
| COc1ccc2c(c1)CCc1c(C(=O)Nc3cc(C)ccc3O)noc1-2 | inactive |
| CCC(CC)c1nn2cc(-c3ccccc3)nc2s1 | 5.01 µM (active) |
| CCN(CC)c1ccc(NC(=O)CN2CCN(CC(=O)Nc3ccc(Cl)cc3)CC2)cc1 | inactive |
| O=C(Nc1ccccc1Cl)N1CCC(CN2CCCCC2)CC1 | inactive |
| CC(=O)c1cccc(NC(=O)c2nc(-c3ccccc3)n(-c3cccc(C)c3)n2)c1 | inactive |
| COc1ccc(NC(=O)c2c(C)oc3c2CCCC3)cc1 | inactive |
| COC(=O)c1nc2ccccc2s1 | inactive |
| CC(C)n1c(-c2cccs2)nc2ccccc21 | inactive |
| Cc1ccsc1C(=O)OCC(=O)c1cc(C)n(CC2CCCO2)c1C (stereo unspecified) | 5.01 µM (active) |
| Cc1ccc(C(=O)N2CCCCCC2)cc1Br | inactive |
| COc1ccc(-n2ncc3c(N4CCc5ccccc54)ncnc32)cc1 | inactive |
| CCOc1ccc(-c2nonc2NC(=O)c2oc3ccc(C)cc3c2C)cc1OCC | inactive |
| Cc1cccc(-n2ncc3c(N4CCc5ccccc54)ncnc32)c1 | inactive |
| COc1ccc(CCNC(=O)c2cc(-c3ccc4c(c3)OCO4)on2)cc1OC | inactive |
| COc1ccc(-n2c(=O)c3c(c4cc(OC)ccc4n3C)n(Cc3cccc(C)c3)c2=O)cc1 | inactive |
| CCOc1ccc(C(=O)Nc2ccncc2)cc1 | inactive |
| CCOc1ccc(NC(=O)CSc2c3c(nc4ccccc24)CCCC3)cc1 | 22.4 µM (active) |
| Cc1ccc(Cl)cc1NC(=O)CCS(=O)(=O)c1ccc(Br)s1 | inactive |
| Cc1c(Cl)cccc1NC(=O)c1noc2c1CCCC2 | inactive |
| O=C(Cn1nnc(-c2ccccc2)n1)NCc1ccccc1 | inactive |
| Cc1ccc(NC(=O)c2cccc(N(C)C)c2)cc1NC(=O)c1ccc(O)cc1 | 12.6 µM (active) |
| COc1ccccc1CN1CCC(CNC(=O)c2cnn(-c3ccccc3Cl)c2C2CCN(C(=O)OC(C)(C)C)CC2)CC1 | inactive |
| COc1ccc(N(C)C(=O)C2CCN(S(=O)(=O)c3cc(Br)cc4c3N(C(C)=O)CC4)CC2)cc1 | inactive |

| Compound | Potency |
| --- | --- |
| COc1ccc2cc(-c3nc(Cl)c4c5c(sc4n3)CC(C)CC5)c(=O)oc2c1 (stereo unspecified) | inactive |
| Cn1c(=O)c(C(=O)Nc2ncccn2)c(O)c2ccccc21 | 12.6 µM (active) |
| O=C(Nc1cc(C(F)(F)F)ccc1Cl)c1ccc2c(c1)CCN2S(=O)(=O)c1ccccc1 | inactive |
| Cc1nn2c3ccccc3nc2n(C)c1=O | inactive |
| COc1ccc(C)cc1N(C)C(=O)c1c(C)oc2ncnc(N3CCOCC3)c12 | inactive |
| OCCCN1c2ccccc2Nc2nnc(-c3ccccc3)cc21 | 12.6 µM (active) |
| CC(C)c1ccc(NC(=O)C2CCN(c3nc(-c4ccc(C(C)C)cc4)no3)CC2)cc1 | inactive |
| NC(=O)CSc1oc(-c2cccs2)nc1S(=O)(=O)c1ccccc1 | inactive |
| COc1ccccc1CNC(=O)c1ccc(NC(=O)N2CC(C)Sc3ccccc32)cc1 (stereo unspecified) | inactive |
| CCc1ccc(-c2nnn(Cc3nn[nH]n3)n2)cc1 | inactive |
| CCNC(=O)c1cc2n(n1)CCCN(Cc1ccc(C)cc1)C2=O | inactive |
| Cn1c(=NC(=O)CSCC(=O)N2CCOCC2)sc2ccccc21 | inactive |
| COc1ccc(C2=NC3(CCCCC3)N(CC(=O)Nc3ccc(C(C)C)cc3)C2=O)cc1 | inactive |
| CCC(C(=O)Nc1cccc(-c2nc3cccnc3s2)c1C)c1ccccc1 (stereo unspecified) | inactive |
| Cc1ccsc1C(=O)OCC(=O)c1cc2ccccc2o1 | inactive |
| CCN(C(=O)Cn1c(=O)nc(-c2ccccc2)c2cc(Cl)ccc21)c1cccc(C)c1 | inactive |
| CCOc1ccc(N(Cc2ccccc2)C(=O)c2nc(S(C)(=O)=O)ncc2Cl)cc1 | 12.6 µM (active) |
| Cc1ccc2cc3cc(C(=O)N4CCCCCC4)oc3nc2c1 | 10 µM (active) |
| O=C(O)c1ccc(NC(=O)c2cccs2)cc1 | inactive |
| CC1CCc2noc(NC(=O)c3ccc([N+](=O)[O-])cc3)c2C1 (stereo unspecified) | inactive |
| c1coc(-c2nc3nc4ccccc4n3nc2-c2ccco2)c1 | inactive |
| O=C(Nc1cc(C(F)(F)F)ccc1Cl)c1nc2ccccc2nc1N1CCCCC1 | inactive |
| CCOc1ccccc1NC(=O)CN1CCCN(Cc2cccc(Cl)c2)S1(=O)=O | inactive |
| CCc1ccc2oc(-c3ccc(N)cc3)nc2c1 | 7.94 µM (active) |
| CCc1ccccc1NC(=O)c1cccs1 | inactive |
